Assay results from PubChem BioAssay (NCI).
About 79,000 compounds went through this panel and 15% of them were active in at least one assay; those are over-represented in the sample as a whole. Activity calls are given as the source filed them. Cut-off read from the data, not from the text of the source: active = growth inhibition above about 70%; inactive = the rest. Where a SMILES comes first, the peptide text is derived from it. The star is where a group is joined. ONp = O=[N+]([O-])c1ccc(O*)cc1; Cbz = O=C(OCc1ccccc1)*; OBn = c1ccc(CO*)cc1

Assays:
[1] = NCI Yeast Anticancer Drug Screen. Data for the rad50 strain (AID 155);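 note: 0% = growth of vehicle-only cultures of the same strain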; conditions: S. cerevisiae rad50 strain growth inhibition; at 50.0 µM; active compounds read high
In short: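 Readout: growth inhibition relative to vehicle-treated cultures. Compound exposure was carried out in a genetically defined yeast strain deficient in DNA damage repair.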

[2] = NCI Yeast Anticancer Drug Screen. Data for the mec2-1 strain (AID 157); conditions: S. cerevisiae mec2-1 strain, at 50.0 µM, active compounds read high
In short: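 Readout is yeast growth inhibition, normalised to vehicle-treated controls, in the mec2-1 strain exposed to compound.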

[3] = NCI Yeast Anticancer Drug Screen. Data for the sgs1 mgt1 strain (AID 161);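 note: 0% = growth of cultures given vehicle only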; conditions: S. cerevisiae sgs1 mgt1 strain, at 50.0 µM, active compounds read high
In short: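 Growth of a repair-deficient yeast mutant was monitored after compound treatment and expressed as inhibition relative to vehicle-treated cultures.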

[4] = NCI Yeast Anticancer Drug Screen. Data for the cln2 rad14 strain (AID 165);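 note: 0% = growth equal to vehicle treated cultures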; conditions: S. cerevisiae cln2 rad14 strain, at 50.0 µM, active compounds read high
In short: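 Relative to vehicle controls, growth inhibition of compound-treated cln2 rad14 yeast was recorded.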

[5] = NCI Yeast Anticancer Drug Screen. Data for the bub3 strain (AID 167); conditions: S. cerevisiae bub3 mutant strain, at 50.0 µM, active compounds read high
In short: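 Readout: yeast growth inhibition, expressed relative to vehicle-only wells. The test organism is a mutant strain from a panel with lesions in DNA repair or checkpoint genes.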

[6] = NCI Yeast Anticancer Drug Screen. Data for the mlh1 rad18 strain (AID 175); conditions: S. cerevisiae mlh1 rad18 strain growth inhibition; at 50.0 µM; active compounds read high
In short: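 Test agents were incubated with a yeast strain of defined genotype (DNA damage repair defect). Inhibition of growth was derived by comparison with vehicle-exposed cultures.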

Measured: growth inhibition

O=C(Cc1ccccc1)Nc1ccccc1
inactive: [1] 17.9% | [2] -21.1% | [3] 2.45% | [4] -0.3% | [5] -7.55% | [6] 17.9%

O=C1C2C(Cl)C(Cl)C(Cl)C(Cl)C2C(=O)N1NC1CCC([N+](=O)[O-])CC1[N+](=O)[O-] (stereo not drawn)
inactive: [1] -22.9% | [2] -16.4% | [3] -18.5% | [4] 17.4% | [5] 2.5% | [6] 10.1%

COS(=O)(=O)OC1(SC)C=C(c2ccccc2)SS1 (stereo not drawn)
active: [1] 73% | [6] 72.6%
inactive: [2] 28.1% | [3] 29.2% | [4] 9.5% | [5] 20.3%

O=C1c2ccccc2C(=O)N1C/C(Cl)=C/Cl
inactive: [1] -21.9% | [2] -6.5% | [3] -11.4% | [4] -3.65% | [5] 8.75% | [6] -22.6%

CCN(CC)C1C(=O)NC1C#Cc1ccccc1 (stereo not drawn)
inactive: [1] 19% | [2] 6.5% | [3] 7.05% | [4] 5.95% | [5] 7.6% | [6] 15.6%

CCC1(C(=O)OC)CCC2C3CCC4CCCCC4(C)C3CCC21C (stereo not drawn)
inactive: [1] 4.6% | [2] -8.9% | [3] 9.25% | [4] -3.95% | [5] 5.4% | [6] 11.1%

C/C(=N/S(=O)(=O)c1ccc(C)c(C)c1)OC(C)C
inactive: [1] 2.6% | [2] 6.9% | [3] 7.95% | [4] -55.1% | [5] 13.1% | [6] -1.2%

O=C(O)c1cccc(O)c1C(=O)O
inactive: [1] 29.2% | [2] -3.4% | [3] 21.9% | [4] 21.2% | [5] 0.75% | [6] 33.9%

COc1ccccc1NC(=S)N/C=C(\C#N)c1nc2ccccc2s1
inactive: [1] -28.4% | [2] 5.95% | [3] -8.9% | [4] 3.45% | [5] 2.3% | [6] -3%

OCc1ccc(CO)o1
inactive: [1] 17.8% | [2] 15.7% | [3] -16.4% | [4] -1.55% | [5] 24.1% | [6] 5.4%

O=C(/C=C/c1ccc(Cl)c(Cl)c1)c1ccccc1
inactive: [1] -7.1% | [2] -52.9% | [3] -7.9% | [4] -16.9% | [5] 35% | [6] -59.4%

CC(=O)c1cccc(C(=O)O)c1
inactive: [1] -17.4% | [2] 1.95% | [3] -11.7% | [4] -29.7% | [5] -2.35% | [6] -4.3%

CC(=O)OC1Cc2ccccc2C1OC(C)=O (stereo not drawn)
inactive: [1] -1.9% | [2] 9.4% | [3] -8.8% | [4] -9.8% | [5] -19.4% | [6] 7.1%

CNC(=O)NC(C)(C)CCCCC(C)(C)NC(=O)NC
inactive: [1] 0.5% | [2] 17.3% | [3] 28.3% | [4] -16.9% | [5] -4.65% | [6] 19.8%

COc1ccc(/C=C2/N=C(c3ccccc3)OC2=O)cc1
inactive: [1] -2.75% | [2] -8.35% | [3] -0.3% | [4] -28.9% | [5] -1.75% | [6] -6.8%

CCOC(=O)C1=C(Nc2ccccc2)OC/C1=N\NC(=O)Cc1ccccc1
inactive: [1] -6.75% | [2] -23.7% | [3] -1.6% | [4] 0.85% | [5] 10.2% | [6] -19.1%

Nc1ccc(NC(=O)Nc2ccc(N)cc2)cc1
inactive: [1] 24.5% | [2] 4.3% | [3] 16.8% | [4] 9.15% | [5] 10.8% | [6] 20.4%

Brc1ccc(-c2oc3c4ccccc4c4ccccc4c3c2-c2ccc(Br)cc2)cc1
inactive: [1] 32.5% | [2] 5.35% | [3] 17.8% | [4] -0.95% | [5] 2.9% | [6] 15.2%

CCOC(=O)C(C(=O)OCC)C(=O)C(C)(C)C
inactive: [1] 25.8% | [2] 0.3% | [3] 0.7% | [4] 11.2% | [5] 30.5% | [6] 18.9%

O=C(O)C(O)c1c[nH]c2ccccc12 (stereo not drawn)
inactive: [1] -4.85% | [2] -2.3% | [3] -26.6% | [4] -1.25% | [5] -11.4% | [6] -29.3%

N#CC1=C(N)CCC(C#N)(c2ccccc2)C1 (stereo not drawn)
inactive: [1] 2.4% | [2] 2% | [3] 22.4% | [4] 14.8% | [5] 22.8% | [6] 8.2%

CC1CC[N+]2(C)CCCC12 (stereo not drawn)
inactive: [1] 1.1% | [2] -4.4% | [3] -5.3% | [4] -39.3% | [5] -23.9% | [6] -12.4%

COc1cc(C2CC=CCC2C(=O)O)cc(OC)c1OC (stereo not drawn)
inactive: [1] -13.6% | [2] 2.4% | [3] -0.65% | [4] 7.95% | [5] -0.25% | [6] 0.9%

COC(=O)c1ccc(Cn2ccc(=O)n(Cc3ccc(C(=O)OC)cc3)c2=O)cc1
active: [3] 74.6%
inactive: [1] 63.2% | [2] 23.8% | [4] 30.6% | [5] 31.3% | [6] 43.1%

S=C1NNC(=S)NN1
inactive: [1] 43.7% | [2] 29.8% | [3] 39.9% | [4] 37.9% | [5] 49.9% | [6] 62.7%

O=C1NCCN1CCCl
inactive: [1] 0.7% | [2] -1.25% | [3] -5.15% | [4] 1.5% | [5] 1.65% | [6] 6.25%

CCOC(=O)C(c1ccsc1)C(C(=O)OCC)c1cccs1 (stereo not drawn)
inactive: [1] 3.3% | [2] 23.1% | [3] -4.95% | [4] -3.35% | [5] 25.6% | [6] 17%

O=C(CNC(=O)C(CCC(=O)OCc1ccccc1)NC(=O)OCc1ccccc1)NCC(=O)NC(CO)C(=O)NCC(=O)Oc1ccc([N+](=O)[O-])cc1 (stereo not drawn) (Cbz-E(OBn)GGSG-ONp; configuration not given here)
inactive: [1] 3.75% | [2] 8.05% | [3] 21.4% | [4] -7.85% | [5] 1.65% | [6] 20.4%

CCOC(=O)NN(C(=O)OCC)c1c(C)[nH]c2ccccc12
inactive: [1] 20.3% | [2] 10.6% | [3] 19.4% | [4] -10.6% | [5] 4.65% | [6] 24.5%

CCC(C)NC(=O)/C=C/c1ccccc1 (stereo not drawn)
inactive: [1] 31.9% | [2] 17.1% | [3] 14.4% | [4] 12.4% | [5] -1.1% | [6] 6.65%

Nc1ccc(/C(=N\O)c2ccccc2)cc1
inactive: [1] 19.6% | [2] 13.9% | [3] 23.9% | [4] 0.8% | [5] -2.6% | [6] 10.1%

Cc1cc2c(cc1C)[n+](=O)c(C(=O)/C=C/c1ccc3c(c1)OCO3)c(C)n2[O-]
inactive: [1] 5.85% | [2] 13.4% | [3] 10.1% | [4] 28.8% | [5] 1.35% | [6] 0.15%

O=C1CSC=NN1c1ccccc1
inactive: [1] -12.8% | [2] -6.75% | [3] -14.9% | [4] -9.75% | [5] 5.75% | [6] 3.9%

CCOC(=O)Nc1cc([N+](C)(C)C)ccc1OCCOc1ccc([N+](C)(C)C)cc1
inactive: [1] -0.4% | [2] 5.35% | [3] -8.4% | [4] -8.8% | [5] -1.65% | [6] 28.6%

N#CC1=CNc2ccccc2N=C1N
inactive: [1] 8.55% | [2] -4.75% | [3] 28.4% | [4] 8.55% | [5] 28.2% | [6] 24.1%

Cn1c(=O)c2c(ncn2CCN2CCNCC2)n(C)c1=O
inactive: [1] 13.8% | [2] -12.8% | [3] 0.2% | [4] -37.5% | [5] 25.4% | [6] 3.9%

CCN(CC)c1ccc(N)cc1
inactive: [1] -4.05% | [2] -9.9% | [3] 26.1% | [4] -4.4% | [5] -3.1% | [6] 35.1%

CCCCC(=O)/C=C/c1ccccc1
inactive: [1] 12.3% | [2] -8.15% | [3] -3.95% | [4] -46.5% | [5] -6.6% | [6] -3.4%
